Laboratory results as given in PubChem BioAssay AID1159580 (chemical genetic matrix, 2015).
In all, about 5,500 compounds went through this assay and about 2,000 (36%) were called active. Inconclusive results (about 18%) are left out. No stated cut-off is given here; in the data, active means normalized growth mostly below about 0.91 (no sharp cut-off); inconclusive means no clear call, values can overlap the other calls; inactive means mostly above about 0.92. Some of the results follow.

Experiment: chemical genetic growth profiling, strain panel (AID 1159580);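 further: tested at 20 µM; growth read once vehicle control cultures reached saturation at 30 °C; 1 = growth at the plate median or of vehicle wells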
Details: S. cerevisiae deletion strains, growth OD

Measured: normalized growth

COC(=O)[C@]1(C)CCC[C@]2(C)c3ccc(C(C)C)cc3C(=O)CC12 (stereo partly drawn)
inactive: locus YAL013W, strain DEP1, stronger effect = lower value 0.981 | locus YAL021C, strain ccr4, stronger effect = lower value 0.992 | locus YAL026C, strain drs2, stronger effect = lower value 0.952 | locus YAL030W, strain snc1, stronger effect = lower value 0.974 | locus YBL061C, strain skt5, stronger effect = lower value 0.972 | locus YBR009C, strain hhf1, stronger effect = lower value 0.961 | locus YBR021W, strain FUR4, stronger effect = lower value 1.1 | locus YBR023C, strain chs3, stronger effect = lower value 0.973 | locus YBR229C, strain ROT2, stronger effect = lower value 0.986 | locus YBR231C, strain swc5, stronger effect = lower value 0.968 | locus YBR279W, strain paf1, stronger effect = lower value 0.971 | locus YCL011C, strain gbp2, stronger effect = lower value 0.961 | locus YCL016C, strain dcc1, stronger effect = lower value 0.979 | locus YCL029C, strain bik1, stronger effect = lower value 1.01 | locus YCL061C, strain MRC1, stronger effect = lower value 0.968 | locus YCL069W, strain vba3, stronger effect = lower value 0.956 | locus YCR088W, strain abp1, stronger effect = lower value 0.96 | locus YDL005C, strain med2, stronger effect = lower value 0.945 | locus YDL035C, strain GPR1, stronger effect = lower value 0.999 | locus YDL040C, strain nat1, stronger effect = lower value 0.96 | locus YDL074C, strain BRE1, stronger effect = lower value 0.863 | locus YDL101C, strain DUN1, stronger effect = lower value 0.969 | locus YDL134C, strain PPH21, stronger effect = lower value 0.974 | locus YDL185W, strain tfp1, stronger effect = lower value 1 | locus YDL192W, strain arf1, stronger effect = lower value 1.01 | locus YDR001C, strain nth1, stronger effect = lower value 0.957 | locus YDR069C, strain doa4, stronger effect = lower value 0.974 | locus YDR101C, strain arx1, stronger effect = lower value 1.01 | locus YDR137W, strain rgp1, stronger effect = lower value 0.866 | locus YDR150W, strain NUM1, stronger effect = lower value 0.975 | locus YDR159W, strain sac3, stronger effect = lower value 0.95 | locus YDR162C, strain NBP2, stronger effect = lower value 0.866 | locus YDR195W, strain ref2 0.97 | locus YDR297W, strain sur2, stronger effect = lower value 0.967 | locus YDR318W, strain mcm21, stronger effect = lower value 1.02 | locus YDR334W, strain swr1, stronger effect = lower value 0.948 | locus YDR335W, strain msn5, stronger effect = lower value 0.978 | locus YDR388W, stronger effect = lower value 1 | locus YDR502C, strain sam2, stronger effect = lower value 0.985 | locus YEL003W, strain gim4, stronger effect = lower value 0.977 | locus YEL037C, strain rad23, stronger effect = lower value 0.95 | locus YEL061C, strain CIN8 (second series), stronger effect = lower value 0.948 | locus YEL061C, strain CIN8, stronger effect = lower value 0.997 | locus YER015W, strain faa2, stronger effect = lower value 0.974 | locus YER016W, strain bim1, stronger effect = lower value 0.958 | locus YER110C, stronger effect = lower value 1.02 | locus YER111C, strain swi4, stronger effect = lower value 0.956 | locus YER155C, strain BEM2 (second series), stronger effect = lower value 0.956 | locus YER155C, strain BEM2, stronger effect = lower value 0.995 | locus YER167W, strain BCK2, stronger effect = lower value 0.997 | locus YFR010W, strain ubp6, stronger effect = lower value 0.977 | locus YGL078C, strain dbp3, stronger effect = lower value 0.988 | locus YGL086W, strain mad1, stronger effect = lower value 1.01 | locus YGL167C, strain pmr1, stronger effect = lower value 0.928 | locus YGL173C, strain kem1, stronger effect = lower value 0.97 | locus YGL227W, strain vid30, stronger effect = lower value 0.972 | locus YGL240W, strain doc1, stronger effect = lower value 0.973 | locus YGL248W, strain PDE1, stronger effect = lower value 0.971 | locus YGL253W, strain hxk2, stronger effect = lower value 0.978 | locus YGR078C, strain PAC10, stronger effect = lower value 0.957 | locus YGR135W, strain pre9, stronger effect = lower value 0.954 | locus YGR229C, strain SMI1, stronger effect = lower value 0.861 | locus YGR252W, strain gcn5, stronger effect = lower value 1.1 | locus YHR013C, strain ard1, stronger effect = lower value 0.959 | locus YHR027C, strain rpn1, stronger effect = lower value 0.971 | locus YHR030C, strain SLT2, stronger effect = lower value 1 | locus YHR079C, strain IRE1 (second series), stronger effect = lower value 0.999 | locus YHR094C, strain hxt1, stronger effect = lower value 0.995 | locus YHR129C, strain ARP1, stronger effect = lower value 0.994 | locus YHR142W, strain chs7, stronger effect = lower value 0.98 | locus YHR200W, strain rpn10, stronger effect = lower value 0.993 | locus YIL066C, strain RNR3, stronger effect = lower value 0.974 | locus YIL073C, strain SPO22, stronger effect = lower value 1.01 | locus YIL125W, strain kgd1, stronger effect = lower value 0.996 | locus YIR030C, strain dcg1, stronger effect = lower value 0.993 | locus YJL092W, strain hpr5, stronger effect = lower value 0.946 | locus YJL095W, strain BCK1 (second series), stronger effect = lower value 0.972 | locus YJL095W, strain BCK1, stronger effect = lower value 0.889 | locus YJL115W, strain asf1, stronger effect = lower value 0.962 | locus YJL129C, strain trk1, stronger effect = lower value 0.899 | locus YJL134W, strain LCB3, stronger effect = lower value 0.989 | locus YJL154C, strain vps35, stronger effect = lower value 0.967 | locus YJL164C, strain tpk1, stronger effect = lower value 0.957 | locus YJL166W, strain qcr8, stronger effect = lower value 0.968 | locus YJL168C, strain set2, stronger effect = lower value 0.998 | locus YJL187C, strain SWE1 (second series), stronger effect = lower value 0.98
active: locus YBR171W, strain sec66, stronger effect = lower value 0.869 | locus YDR392W, strain spt3, stronger effect = lower value 0.732
